Laboratory results taken from PubChem BioAssay (NCATS).
Where “and” joins values, the source holds several entries; their conditions need not be identical. Identical values can stand only once. Results filed as inconclusive are left out. Calls of active or inactive are those of the source. Unless noted, calls follow the shape of the dose curve; as a rule, active = well fitted curve in the direction sought with a large enough effect; inconclusive = small, poorly fitted or top-dose-only effect, or another doubt; inactive = no such curve, though single readings can be large; an effect the other way counts as inactive or inconclusive.

Assays:
CP185 = assay: qHTS profiling for inhibitors of Plasmodium falciparum proliferation (AID 504749); also: nearly all actives have a fitted effect of over 60% in size; also: potency is read from the fitted curve at half-maximal effect; conditions: P. falciparum in erythrocytes, SYBR Green DNA, 72 h; series mostly up to 28.7 µM
Summary of the method: (§1)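 Readout was DNA-dye fluorescence from lysed cultures, ex 485/em 535 nm. Parasitized red cells had grown 72 h with compound; data scaled between 0.29 uM artemisinin and DMSO wells and corrected using vehicle-only plates.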

CP192 = assay: as above; conditions: P. falciparum in erythrocytes, SYBR Green DNA, 72 h; series mostly up to 28.7 µM
Summary of the method: as §1

CP194 = assay: as above; conditions: P. falciparum in erythrocytes, SYBR Green DNA, 72 h; series mostly up to 28.7 µM
Summary of the method: as §1

CP203 = assay: as above; conditions: P. falciparum in erythrocytes, SYBR Green DNA, 72 h; series mostly up to 28.7 µM
Summary of the method: as §1

CP238 = assay: as above; conditions: P. falciparum in erythrocytes, SYBR Green DNA, 72 h; series mostly up to 28.7 µM
Summary of the method: as §1

CP286 = assay: as above; conditions: P. falciparum in erythrocytes, SYBR Green DNA, 72 h; series mostly up to 28.7 µM
Summary of the method: as §1

CP305 = assay: as above; conditions: P. falciparum in erythrocytes, SYBR Green DNA, 72 h; series mostly up to 28.7 µM
Summary of the method: as §1

DIV30 = assay: as above; conditions: P. falciparum in erythrocytes, SYBR Green DNA, 72 h; series mostly up to 28.7 µM
Summary of the method: as §1

HB3 = assay: as above; conditions: P. falciparum in erythrocytes, SYBR Green DNA, 72 h; series mostly up to 28.7 µM
Summary of the method: as §1

P94_40 = assay: as above; conditions: P. falciparum in erythrocytes, SYBR Green DNA, 72 h; series mostly up to 28.7 µM
Summary of the method: as §1

PC49 = assay: as above; conditions: P. falciparum in erythrocytes, SYBR Green DNA, 72 h; series mostly up to 28.7 µM
Summary of the method: as §1

3D7 = assay: as above; conditions: P. falciparum in erythrocytes, SYBR Green DNA, 72 h; series mostly up to 28.7 µM
Summary of the method: as §1

[1] = qHTS assay for small molecule antagonists of peroxisome proliferator-activated receptor delta signaling (AID 588535); conditions: HEK293T PPARd-UAS-bla, beta-lactamase FRET ratio, 18 h; 460 nm channel;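 also: cells co-treated with a PPAR-delta agonist as stimulator during compound exposure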
Summary of the method: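 Cells were seeded at 4000 per well in assay medium containing 2% charcoal/dextran FBS and held 5 hrs at 37 C. Compounds were then added for 18 hrs. CCF4 substrate was applied for 2 hrs at room temperature before fluorescence reading.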

[2] = biological target: Vitamin D3 receptor (Homo sapiens) (UniProt P11473); assay: qHTS assay for small molecule antagonists of vitamin D receptor signaling (AID 588541; calls by dose curve;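 also: receptor activated by calcitriol during compound treatment; % is scaled to controls: 0 for no effect and ±100 for the full control effect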)
Summary of the method: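 VDR-UAS-bla HEK293T cells in 2% charcoal-stripped FBS were stimulated with 1-alpha,25-dihydroxyvitamin D3 (3 nM final) plus compound for 16 h at 37 C. The beta-lactamase CCF4 readout was normalized to 50 nM agonist and DMSO, and Hill fits gave IC50.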

[3] = qHTS assay for small molecule antagonists of retinoid X receptor alpha signaling (AID 588546; active = well fitted inhibition curve with a large enough effect in the signal ratio, with a control signal flat, not every such curve was filed as active; the % refers to the signal ratio;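 also: cells stimulated with 9-cis-retinoic acid as agonist; % is scaled to controls: 0 for no effect and ±100 for the full control effect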); conditions: HEK293T RXRa-UAS-bla, beta-lactamase ratio, antagonist mode; measured here: W530 green channel, cytotoxicity proxy
Summary of the method: (§2)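 Beta-lactamase reporter inhibition, read as CCF4 fluorescence ratio (ex 405, em 460/530 nm) after 2 h at RT. HEK293T UAS-bla cells, 2500/well, were stimulated with 9-cis-RA at 500 or 100 nM final alongside test compound for 18 h at 37 C.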

[4] = biological target: Retinoic acid receptor RXR-alpha (Homo sapiens) (UniProt P19793); assay: as above; conditions: HEK293T RXRa-UAS-bla, beta-lactamase ratio, antagonist mode
Summary of the method: as §2

[5] = qHTS assay for environmental chemicals that activate the Aryl hydrocarbon Receptor (AhR) signaling pathway (AID 651777); conditions: 1A2-DRE human hepatoma cells, luciferase, 24 h; activation: stronger effect = higher value; also: % of control where 0% means no effect; nearly all actives have a fitted effect of over 15% in size
Summary of the method: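 Human hepatoma 1A2-DRE cells, stably carrying a dioxin response element and CYP1A2 promoter driving luciferase, were exposed to compounds for 24 hr at 37 C and 5% CO2. Luciferase signal was then read after 30 min One-Glo at room temperature.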

[6] = qHTS assay for small molecule agonists of the antioxidant response element (ARE) signaling pathway measured by Nrf2-dependant transcriptional activity (AID 720636; active = well fitted curve in the direction sought with a large enough effect in the repeat runs; an effect the other way counts as inactive or inconclusive; also: % of control where 0% means no effect)
Summary of the method: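 ARE-luc HepG2 cells carrying an Nrf2-responsive luciferase reporter were plated in medium with 1% dialyzed FBS, left 6 hr at 37 C to attach, then exposed to compound for 16 hr. Luciferase luminescence was read after ONE-Glo addition.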

[7] = qHTS assay for cell viability of the p53RE-bla HCT-116 cell line (AID 743292); also: % is scaled to controls: 0 for no effect and ±100 for the full control effect; nearly all actives have a fitted effect of over 55% in size
Summary of the method: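 CellSensor p53RE-bla HCT-116 cells, 4,000/well, preincubated 5 h at 37 C, then exposed to compounds in DMSO for 16 h at 37 C. Viability read as CellTiter-Glo luminescence (intracellular ATP) after 30 min at room temperature.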

[8] = biological target: Nuclear receptor subfamily 1 group I member 2 (Rattus norvegicus) (UniProt Q9R1A7); assay: qHTS assay for small molecule activators of the rat pregnane X receptor (rPXR) signaling pathway (AID 651751; call rule not given here; also: 0% is about no effect); conditions: rPXR reporter cells, luciferase (One-Glo), 24 h
Chain of Nuclear receptor subfamily 1 group I member 2 (Rattus norvegicus) (Q9R1A7 whole entry, looked up): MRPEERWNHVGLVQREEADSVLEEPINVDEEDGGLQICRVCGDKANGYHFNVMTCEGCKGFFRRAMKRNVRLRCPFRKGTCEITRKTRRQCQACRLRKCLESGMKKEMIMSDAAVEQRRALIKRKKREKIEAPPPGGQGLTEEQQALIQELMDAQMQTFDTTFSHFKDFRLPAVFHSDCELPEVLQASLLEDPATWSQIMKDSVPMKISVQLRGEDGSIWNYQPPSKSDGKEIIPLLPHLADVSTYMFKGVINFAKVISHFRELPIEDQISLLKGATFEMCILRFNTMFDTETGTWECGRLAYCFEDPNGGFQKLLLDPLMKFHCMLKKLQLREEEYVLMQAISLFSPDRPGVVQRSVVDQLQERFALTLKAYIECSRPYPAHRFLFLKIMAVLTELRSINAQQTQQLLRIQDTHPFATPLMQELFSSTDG

Chain of Vitamin D3 receptor (Homo sapiens) (P11473 whole entry, looked up): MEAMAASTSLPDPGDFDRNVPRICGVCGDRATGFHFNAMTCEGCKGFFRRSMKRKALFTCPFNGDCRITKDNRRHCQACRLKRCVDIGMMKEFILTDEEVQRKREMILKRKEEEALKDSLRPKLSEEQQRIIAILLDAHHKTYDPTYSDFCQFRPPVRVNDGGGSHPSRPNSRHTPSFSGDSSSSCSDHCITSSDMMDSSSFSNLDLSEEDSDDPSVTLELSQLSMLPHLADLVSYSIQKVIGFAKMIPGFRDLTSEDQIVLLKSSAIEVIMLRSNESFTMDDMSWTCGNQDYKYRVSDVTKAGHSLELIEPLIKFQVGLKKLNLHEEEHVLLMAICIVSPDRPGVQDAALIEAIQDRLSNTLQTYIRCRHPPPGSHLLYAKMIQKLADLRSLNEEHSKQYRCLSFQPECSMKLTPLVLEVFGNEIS
Chain of Retinoic acid receptor RXR-alpha (Homo sapiens) (P19793 whole entry, looked up): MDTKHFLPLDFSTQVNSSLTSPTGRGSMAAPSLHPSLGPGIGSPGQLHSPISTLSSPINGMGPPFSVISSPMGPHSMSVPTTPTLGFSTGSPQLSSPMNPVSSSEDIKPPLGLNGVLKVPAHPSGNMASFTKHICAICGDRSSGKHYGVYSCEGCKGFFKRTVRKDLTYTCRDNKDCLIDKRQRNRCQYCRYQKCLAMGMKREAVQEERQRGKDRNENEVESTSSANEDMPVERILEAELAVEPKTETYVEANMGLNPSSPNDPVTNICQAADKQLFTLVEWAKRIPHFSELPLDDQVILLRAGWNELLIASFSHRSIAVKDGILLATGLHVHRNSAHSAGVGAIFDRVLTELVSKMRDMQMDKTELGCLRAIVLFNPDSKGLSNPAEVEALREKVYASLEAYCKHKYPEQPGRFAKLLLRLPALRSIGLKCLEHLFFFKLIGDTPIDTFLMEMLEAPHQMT

O=c1ccc2cc(O[C@H]3O[C@@H](CO)[C@@H](O)[C@@H](O)[C@@H]3O)c(O)cc2o1
inactive: Potency (CP185) | Potency (CP192) | Potency (CP194) | Potency (CP203) | Potency (CP238) | Potency (CP286) | Potency (CP305) | Potency (DIV30) | Potency (HB3) | Potency (P94_40) | Potency (PC49)

O=C1C=C2C=CC3C[C@@]2(O1)C1CCCCN31 (stereo not given in full)
active: Potency (3D7) 12.6 µM | Potency (CP238) 11.2 µM | Potency (CP286) 11.2 µM | Potency (DIV30) 13.5 µM | Potency (HB3) 11.2 µM | Potency (P94_40) 8.91 µM | Potency (PC49) 10 µM

CNC(C)[C@@H](O)c1ccccc1 (stereo not given in full)
inactive: Potency (3D7) | Potency (CP185) | Potency (CP192) | Potency (CP194) | Potency (CP203) | Potency (CP238) | Potency (CP286) | Potency (CP305) | Potency (DIV30) | Potency (HB3) | Potency (P94_40) | Potency (PC49)

CCS(=O)CCSP(=O)(OC)OC (stereo not given)
-0.327%: max response [3]
inactive: outcome [2] | max response [4] 8.07% | activation [5] -0.491% | outcome [6] | Potency [7] | max response [8] -2.51%
34.5%: max response [1]

CCC(C)C1O[C@]2(C=CC1C)CC1CC(C/C=C(\C)[C@H](OC3CC(OC)C(O[C@H]4CC(OC)[C@@H](O)C(C)O4)C(C)O3)[C@@H](C)/C=C/C=C3\COC4C(O)C(C)=C[C@H](C(=O)O1)[C@@]34O)O2 (stereo not given in full)
active: Potency (3D7) 11.2 µM | Potency (CP185) 11.2 µM | Potency (CP192) 19 µM | Potency (CP194) 12 µM | Potency (CP203) 13.5 µM | Potency (CP305) 12 µM | Potency (P94_40) 10 µM

CCC(=O)Nc1ccc(Cl)c(Cl)c1
-13.9%: max response [3]
inactive: outcome [2] | max response [4] -5.6% | activation [5] 4.76% | outcome [6] | Potency [7] | max response [8] 6.65%

CC(C)N1C(=O)c2ccccc2NS1(=O)=O
inactive: outcome [2] | max response [4] 0.0964% | outcome [6] | Potency [7] | max response [8] -1.76%
55.3%: max response [1]
-4.57%: max response [3]

CCCCSP(=O)(SCCCC)SCCCC
-5.76%: max response [1]
inactive: outcome [2] | activation [5] -2.91% | outcome [6]

CCc1cccc(C)c1N(C(=O)CCl)C(C)COC (stereo not given)
0.387%: max response [3]
inactive: outcome [2] | max response [4] -18.8% | activation [5] -0.315% | Potency [7] | max response [8] 14%

COc1nc(NC(C)C)nc(NC(C)C)n1
inactive: outcome [2] | max response [4] -8.1% | activation [5] -1.56% | outcome [6] | Potency [7] | max response [8] -2.09%
-4.65%: max response [3]
7.33%: max response [1]

N#Cc1c(Cl)cccc1Cl
-15.4%: max response [3]
41.3%: max response [1]
inactive: max response [4] 2.12% | activation [5] -0.167% | outcome [6] | Potency [7] | max response [8] 2.13%

CC(C)(C)C(=O)C(Oc1ccc(Cl)cc1)n1cncn1 (stereo not given)
inactive: outcome [2] | max response [4] 0.375% and -49.7% | activation [5] 6% | outcome [6] | Potency [7]
2.99% and 5.39%: max response [3]
-36.1% and 32.9%: max response [1]

COP(N)(=O)SC (stereo not given)
inactive: outcome [2] | max response [4] -4.89% and -18.9% | activation [5] -0.0851% and 1.26% | outcome [6] | Potency [7] | max response [8] -2.32% and -2.07%
57.3% and -26.4%: max response [1]
-17.3% and -16.5%: max response [3]

O=C(O)COc1cc(Cl)c(Cl)cc1Cl
15.2%: max response [1]
inactive: outcome [2] | max response [4] -33.7% | activation [5] 0.686% | outcome [6] | Potency [7] | max response [8] -2.98%
20.3%: max response [3]

CC(C)Nc1nc(Cl)nc(NC(C)C)n1
-10.2%: max response [3]
inactive: outcome [2] | max response [4] -2.39% | activation [5] 0.683% | outcome [6] | Potency [7] | max response [8] -1.62%
16.2%: max response [1]
